Rows were chosen to be rich in hits. Some 9.2% of all compounds tested hit in one or more screens of this group.
Rab9 prom act = Rab9 promoter activation. Huh7 Rab9 promoter-luciferase reporter, luminescence, 24 h. Potency, µM (top dose mostly 9.22 µM), without a hit: at the top dose activation, negative = inhibition, actives largely listed as activators. 2.8% of 320,000 active. AID 485297; also: % of control where 0% means no effect; nearly all actives have a fitted effect of over 60% in size
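Promoter activation is measured as luciferase luminescence in Huh7 cells stably transfected with a Rab9 promoter–luciferase construct, following 24 h compound exposure at 37 °C and 10 min reagent incubation at ambient temperature.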
SMN2 splice up = enhancers of SMN2 splice variant expression | HEK293 SMN2-luciferase splicing reporter, luminescence, 30-36 h | Potency, µM (titrated, usually from 46.1 µM), for inactives: at the highest dose activity change, positive = activation, hits mostly activators | 2.8% of 210,000 active | AID 1458; also: % of control where 0% means no effect; nearly all actives have a fitted effect of over 55% in size
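HEK293 cells carry an SMN2 minigene-luciferase reporter in which exon 7 inclusion puts luciferase in frame. Cells were seeded at 2000 cells/well, attached for 10-12 hours, then exposed to compounds for 30-36 hours at 37C before ONE-Glo luminescence.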
ELG1 genotox = genotoxicity induction in ELG1-luciferase HEK293T cells; HEK293T ELG1-luciferase reporter, luminescence, 16 h; Potency, µM (highest dose often 46 µM), for the others: at the highest dose activity change, positive = activation, actives largely listed as activators; 1.3% of 330,000 active; AID 504466; also: % of control where 0% means no effect; nearly all actives have a fitted effect of over 60% in size
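Screening used a luciferase reporter fused to human ELG1 in HEK293T cells. Luminescence was read on a CCD plate imager after 16 hr exposure and 30 min ONE-Glo incubation.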
ELG1 DNA repair = ELG1-dependent DNA repair inhibition. 2.3% of 330,000 active. AID 504467. HEK293T ELG1-luciferase reporter, luminescence, 16 h; DNA damage induced by 5-fluorouridine. Potency, µM (titrated, usually from 46.1 µM), for inactives: at the highest dose activity change, negative = inhibition, actives largely listed as inhibitors; also: % is scaled to controls: 0 for no effect and ±100 for the full control effect; nearly all actives have a fitted effect of over 55% in size
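Overnight (16 hr) co-exposure of 2,000 cells/well to 5-fluorouridine and compound at 37 °C preceded detection. Luciferase was quantified via ONE-Glo luminescence; loss of signal denotes inhibition.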
FLuc modulator = inhibits or activates purified firefly luciferase, miR-21 counter-screen | P08659 | purified FLuc, Km substrates, luminescence inhibition | Potency, µM (series often up to 57.5 µM), without a hit: at the highest dose activity change, negative = inhibition, hits mostly inhibitors | 6.9% of 360,000 active;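 also: plate controls were vehicle for no effect and reference inhibitor for full effect; nearly all actives have a fitted effect of over 55% in size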
Target sequence (P08659 whole entry, looked up): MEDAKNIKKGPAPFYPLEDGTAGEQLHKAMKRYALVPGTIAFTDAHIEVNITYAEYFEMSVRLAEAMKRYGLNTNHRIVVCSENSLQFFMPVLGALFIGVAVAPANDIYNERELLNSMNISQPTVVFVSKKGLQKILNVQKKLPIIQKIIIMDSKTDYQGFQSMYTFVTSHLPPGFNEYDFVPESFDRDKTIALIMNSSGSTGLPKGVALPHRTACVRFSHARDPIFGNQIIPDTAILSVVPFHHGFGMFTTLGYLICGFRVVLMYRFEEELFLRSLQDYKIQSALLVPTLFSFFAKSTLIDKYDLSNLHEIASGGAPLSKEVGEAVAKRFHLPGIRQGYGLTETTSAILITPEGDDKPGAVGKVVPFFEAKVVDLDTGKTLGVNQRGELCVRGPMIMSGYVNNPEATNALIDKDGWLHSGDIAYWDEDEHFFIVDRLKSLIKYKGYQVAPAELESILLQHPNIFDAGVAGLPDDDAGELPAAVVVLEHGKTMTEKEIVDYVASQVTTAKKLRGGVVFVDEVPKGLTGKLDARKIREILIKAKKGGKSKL
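Purified P. pyralis luciferase (10nM final) with 10uM D-luciferin and 10uM ATP (Km levels) in 50mM Tris acetate pH 7.5, 10mM Mg acetate, 0.01% Tween-20, 0.05% BSA; qHTS 6-point titration, ~60 µM downward; luminescence read.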
NPC1 prom act = NPC1 promoter activation. 2.4% of 320,000 active. Huh7 NPC1 promoter luciferase reporter, 24 h. Potency, µM (series often up to 9.22 µM), inactives show at the highest dose activation, usual class: activators; also: % of control where 0% means no effect; nearly all actives have a fitted effect of over 60% in size
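Luminescence from an NPC1 promoter-driven luciferase reporter in stably transfected Huh7 cells was measured after 24 h compound treatment at 37 °C, followed by 10 min ambient incubation with luciferase detection reagent.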
The depositor's hits bear a star. Calls follow the shape of the dose curve; as a rule, active = well fitted curve in the direction sought with a large enough effect; inconclusive = small, poorly fitted or top-dose-only effect, or another doubt; inactive = no such curve, though single readings can be large; an effect the other way counts as inactive or inconclusive. Potency is read from the fitted curve at half-maximal effect.

Results for Nc1c(C(=O)c2ccc(F)cc2)sc(Nc2ccccc2F)c1S(=O)(=O)c1ccc(Br)cc1 ?
FLuc modulator: -5%

Results for O=C1NC(c2ccc(Cl)cc2)Oc2ccccc21 (stereo not given) ?
Rab9 prom act: -3%; ELG1 genotox: 8%; ELG1 DNA repair: -2%; FLuc modulator: 4%; NPC1 prom act: -7%

Results for COc1ccc(CCNC(=O)CN(c2cc(C(F)(F)F)ccc2Cl)S(C)(=O)=O)cc1 ?
SMN2 splice up: 2%; FLuc modulator: -16%

What do the screens show for `CSc1ccc(NC(=O)NCc2cccnc2)cc1`?
Rab9 prom act: 29%; ELG1 genotox: inconclusive; ELG1 DNA repair: inconclusive; FLuc modulator: inconclusive; NPC1 prom act: 9%

What do the screens show for `O=c1c(-c2nc3ccccc3s2)cccn1Cc1ccccc1`?
Rab9 prom act: 2.2µM*; SMN2 splice up: inconclusive; ELG1 genotox: 7.3µM*; ELG1 DNA repair: inconclusive; FLuc modulator: 2.7µM*; NPC1 prom act: 1.8µM*

What do the screens show for `COc1cc2sc(-c3ccc(S(C)(=O)=O)cc3)c(C(=O)NCc3ccc(C)o3)c2cc1OC`?
ELG1 genotox: -5%; ELG1 DNA repair: 18µM*

What do the screens show for `O=C(Nc1ccccc1C(=O)N/N=C/c1ccc(O)cc1)c1ccccc1`?
Rab9 prom act: inconclusive; ELG1 genotox: 15%; ELG1 DNA repair: inconclusive; FLuc modulator: 0.15µM*; NPC1 prom act: inconclusive

How did O=S(=O)(Nc1cccc(-c2ccc(N3CCCCCC3)nn2)c1)c1ccc(F)cc1 do in these assays?
Rab9 prom act: inconclusive; ELG1 genotox: inconclusive; ELG1 DNA repair: inconclusive; FLuc modulator: 5.4µM*; NPC1 prom act: inconclusive

Results for CCOc1ccc(NC(=O)Nc2ccc3nsnc3c2)cc1 ?
Rab9 prom act: 30%; SMN2 splice up: 20%; ELG1 genotox: -3%; ELG1 DNA repair: inconclusive; FLuc modulator: inconclusive; NPC1 prom act: 13%

How did O=C1/C(=C\c2ccc(O)c(O)c2)C(c2ccccc2)=NN1c1ccccc1 do in these assays?
Rab9 prom act: -13%; SMN2 splice up: -2%; ELG1 genotox: 8%; ELG1 DNA repair: -5%; FLuc modulator: 19µM*; NPC1 prom act: -12%

Results for Cc1ccc(C)c(OC(=O)c2cccnc2)c1 ?
Rab9 prom act: 2%; ELG1 genotox: -1%; ELG1 DNA repair: 9%; FLuc modulator: 1%; NPC1 prom act: 1%

How did CC[C@H]1c2[nH]c3ccccc3c2C[C@H]2C(=O)N(c3ccc(F)cc3)C(=O)N21 do in these assays?
Rab9 prom act: -3%; ELG1 genotox: 2%; ELG1 DNA repair: 7.3µM*; FLuc modulator: -1%; NPC1 prom act: -4%

How did CN1CCN(C(=O)c2ccc(COc3ccc(C(C)(C)C)cc3)o2)CC1 do in these assays?
Rab9 prom act: inconclusive; SMN2 splice up: inconclusive; ELG1 genotox: 6%; ELG1 DNA repair: inconclusive; FLuc modulator: 8.5µM*; NPC1 prom act: inconclusive

What do the screens show for `Cc1cc(C(=O)N/N=C2\CC(=O)c3ccccc32)c(C)n1-c1ccc(F)cc1`?
Rab9 prom act: inconclusive; ELG1 genotox: 11%; ELG1 DNA repair: inconclusive; FLuc modulator: 8.5µM*; NPC1 prom act: -24%

What do the screens show for `COc1ccc(Cl)cc1S(=O)(=O)N1CCC(C(=O)NCc2ccccn2)CC1`?
Rab9 prom act: 1%; ELG1 genotox: -1%; ELG1 DNA repair: 5%; FLuc modulator: 1%; NPC1 prom act: -3%

How did O=C(Nc1ccc(Cl)c(Cl)c1)N1CC=CCC1 do in these assays?
Rab9 prom act: 3.5µM*; SMN2 splice up: inconclusive; ELG1 genotox: inconclusive; ELG1 DNA repair: inconclusive; FLuc modulator: 12µM*; NPC1 prom act: 2.5µM*
